# According to PubChem BioAssay (Tox21):
# Records with an inconclusive call do not appear. Where a call stands in place of a potency, no number is given. Calls of active or inactive are those of the source. The call rests on the fitted dose curve; in most records, active means well fitted activation curve with a large enough effect in the repeat runs; inconclusive means weak or mixed curves; inactive means flat fitted curve, though single readings scatter.
# Test: A CellTox Green Cytotoxicity Assay to monitor cytotoxicity in HepG2 cells - 16 hour (AID 1224876); further: nearly all actives have a fitted effect of over 45% in size
# Conditions: CellTox Green fluorescence; series mostly up to 76.8 µM
# Description: National Center for Advancing Translational Sciences [NCATS]
# NIH Chemical Genomics Center [NCGC]
# U.S. Environmental Protection Agency [EPA]
# National Institutes of Environmental Health Sciences [NIEHS]
# National Toxicology Program [NTP]
# Cell-based models are critical for drug discovery. Determining the natural cytotoxic effects resulting from test compounds is an essential research activity. A CellTox Green Cytotoxicity Assay to monitor cytotoxicity in real time of continues cell culture during 40 hours of the compound treatment was used to screen Tox21 10K library compounds in HepG2 cells. CellTox Green Cytotoxicity Assay is a nonlytic, homogeneous, biofluorescent method to measure cytotoxicity in cell culture after experimental manipulation. The assay system uses a proprietary asymmetric cyanine dye that is excluded from viable cells but preferentially stains the dead cell's DNA. […] Viable cells produce no appreciable increases in fluorescence. Therefore, the fluorescence signal produced by the binding interaction with dead cell DNA is proportional to cytotoxicity.
# The mixture of HepG2 cell suspension and reagents were dispensed at 600cells/6 ul/well in 1536-well tissue culture treated black solid bottom plates using a Multidrop dispenser. After the assay plates were incubated at a 37 C/5% CO2 incubator for 5 hours, 23 nL of compounds dissolved in DMSO, positive and negative controls was transferred to the assay plate by a pintool work station. The plates were incubated at 37 C for 40 hours. The fluorescence intensity were measured at 0h, 8h, 16h, 24h, 32h and 40h time points using ViewLux plate reader during compound treatment.
# Potency means the concentration at half of the fitted maximal effect.
row,SMILES,Potency
1,O=C(Nc1ccccc1)c1cc(Cl)ccc1O,inactive
2,CCC1(C)C(=O)N(Cl)C(=O)N1Cl (stereo not given),inactive
3,NC(=O)c1ccccc1Cl,inactive
4,Nc1cc([N+](=O)[O-])ccc1Cl,inactive
5,C/C=C/C(=O)OCC(C)C,inactive
6,c1ccc(-c2nc3ccccc3[nH]2)cc1,inactive
7,c1ccc(C[P+](c2ccccc2)(c2ccccc2)c2ccccc2)cc1,inactive
8,CC1CCC(C(C)(C)O)CC1 (stereo not given),inactive
9,C1CCSC1,inactive
10,C=CC(=O)O[C@H]1C[C@@H]2CC[C@@]1(C)C2(C)C,inactive
11,Nc1cccnc1N,inactive
12,Oc1ccc(Cl)cc1C1CCCC1,54.9 µM (active)
13,Cc1cc(F)ccc1-c1cc(N2CC[C@@H](O)[C@H]2CO)ncc1N(C)C(=O)C(C)(C)c1cc(C(F)(F)F)cc(C(F)(F)F)c1,43 µM (active)
14,O=C1CCC(=O)N1,inactive
15,CCc1cccc(C)c1N(C(=O)CS(=O)(=O)O)C(C)COC (stereo not given),inactive
16,CC1(C)[C@H]2CC[C@]1(C)C(=O)C2,inactive
17,C/C(=N\[Si](C)(C)C)O[Si](C)(C)C,inactive
18,CCC(O)CO (stereo not given),inactive
19,Nc1c(Br)cc([N+](=O)[O-])cc1Br,inactive
20,CN(C/C=C/c1ccccc1)Cc1cccc2ccccc12,23.9 µM (active)

row,SMILES,Potency
1,c1ccc(-c2ccccc2-c2ccccc2)cc1,inactive
2,Cc1ccc2nc(-c3ccc(N)cc3)sc2c1S(=O)(=O)O,inactive
3,CCCOC(=O)c1ccc(O)cc1,inactive
4,CCc1cccc(C)c1N(C(=O)C(=O)O)C(C)COC (stereo not given),inactive
5,O=C1OCc2ccccc21,inactive
6,CC/C(=C(/c1ccc(O)cc1)c1ccc(OCCN(C)C)cc1)c1ccccc1,25.7 µM (active)
7,CC(O)(c1ccc(Cl)cc1)c1ccc(Cl)cc1,49 µM (active)
8,NCc1ccco1,inactive
9,O=C1OC(O)C(C(Cl)Cl)=C1Cl (stereo not given),inactive
10,CCSCC,inactive
11,CCOC(=O)[C@H](C)O,inactive
12,SC1CCCCC1,inactive
13,CN1CCN(C)CC1,inactive
14,Nc1ccc2c(S(=O)(=O)O)cccc2c1S(=O)(=O)O,inactive
15,Oc1cccc2c(O)cccc12,inactive
16,N#Cc1nc(Cl)c(Cl)c(Cl)c1Cl,49 µM (active)
17,CCOC(=O)OC(=O)OCC,inactive
18,CCOc1nc(F)cc2nc(S(=O)(=O)Nc3c(Cl)cccc3C(=O)OC)nn12,inactive
19,O=C(Nc1ccc([N+](=O)[O-])cc1)Nc1ccc([N+](=O)[O-])cc1 (tested in a mixture with another compound),inactive
20,CC1(C)[C@H](C(=O)OCc2cccc(Oc3ccccc3)c2)[C@@H]1C=C(Cl)Cl,inactive
